TGFb SMAD3 inh = TGF-b pathway inhibition. HepG2 CAGA-GFP TGF-b/SMAD3 reporter, GFP fluorescence, 18 h; TGF-beta stimulated, 500 pg/mL final. Potency, µM (highest dose often 46.1 µM), most hits filed as inhibitors. 1.2% of 410,000 active. AID 588855; note: nearly all actives have a fitted effect of over 65% in size
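TGF-beta reporter screen: HEPG2 CAGA-GFP, 1% FBS, 500 pg/mL TGF-beta final, 18 h; per-cell GFP summed per well; curves fitted and categorized by class.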
TDP1 cell CPT = DT40-hTDP1 cell growth loss with CPT; chicken DT40 Tdp1-/-;hTDP1 cells + 20 nM CPT, ATP luminescence, 48 h; Potency, µM (titrated, usually from 46.2 µM), most hits filed as inhibitors; 12% of 420,000 active; note: nearly all actives have a fitted effect of over 55% in size
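Chicken DT40 Tdp1-/- cells complemented with human TDP1, 400 cells/well, exposed to compounds plus 20 nM camptothecin for at least 48 h at 37 C; viability read as ATP content by CellTiter-Glo luminescence.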
DT40 TDP1 no CPT = qHTS for Inhibitors of human tyrosyl-DNA phosphodiesterase 1 (TDP1): qHTS in cells in absence of CPT | DT40 Tdp1-/- hTDP1 cells, no CPT, ATP luminescence, 48 h | Potency, µM (titrated, usually from 46.2 µM), most hits filed as inhibitors | 15% of 420,000 active | AID 686978, 2013; note: nearly all actives have a fitted effect of over 55% in size
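Camptothecin absent (DMSO only). Human TDP1-complemented DT40 knockout cells, 400 cells/well, 37 °C for minimum 48 hr; ATP measured via CellTiter-Glo, 30 min dark incubation, luminescence.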
TDP1 block = blocks human tyrosyl-DNA phosphodiesterase 1; Q9NUW8; recombinant TDP1, AlphaScreen DNA substrate cleavage; Potency, µM (doses to about 130 µM), most hits filed as inhibitors; 0.28% of 350,000 active; AID 485290; note: nearly all actives have a fitted effect of over 40% in size
Target sequence (Q9NUW8 whole entry, looked up): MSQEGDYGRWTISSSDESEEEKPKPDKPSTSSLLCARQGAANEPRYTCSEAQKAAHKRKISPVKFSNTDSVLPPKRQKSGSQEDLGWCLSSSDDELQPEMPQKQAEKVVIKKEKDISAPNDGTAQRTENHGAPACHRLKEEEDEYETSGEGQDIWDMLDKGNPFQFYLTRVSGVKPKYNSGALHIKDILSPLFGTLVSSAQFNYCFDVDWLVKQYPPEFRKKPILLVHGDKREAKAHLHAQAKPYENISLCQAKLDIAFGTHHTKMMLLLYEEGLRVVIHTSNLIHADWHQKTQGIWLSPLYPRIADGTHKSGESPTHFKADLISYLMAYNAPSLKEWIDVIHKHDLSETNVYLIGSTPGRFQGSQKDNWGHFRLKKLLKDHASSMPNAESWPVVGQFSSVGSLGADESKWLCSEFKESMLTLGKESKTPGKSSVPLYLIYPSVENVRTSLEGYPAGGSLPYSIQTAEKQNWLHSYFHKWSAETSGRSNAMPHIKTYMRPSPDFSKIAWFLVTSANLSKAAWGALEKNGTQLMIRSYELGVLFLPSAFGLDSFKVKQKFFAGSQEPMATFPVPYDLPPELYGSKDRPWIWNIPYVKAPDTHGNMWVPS
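Enzyme-compound mixtures sat 15 min at room temperature, followed by a 5 min reaction with 15 nM final substrate and 10 min with AlphaScreen beads. Recombinant human Tdp1 was used at 1 nM final.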
HepG2 tox = HepG2 cytotoxicity, counter-screen for TGF-b inhibitors; HepG2 CAGA-GFP viability, ATP luminescence, 18 h; Potency, µM (doses to about 46.1 µM), actives largely listed as cytotoxic; 0.76% of 410,000 active; AID 588856
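HepG2 CAGA-GFP cells (1000/well, DMEM with 1% FBS) received compound, then TGF-beta at 500 pg/mL final, and were incubated 18 hours at 37 degrees C. Viability was read by CellTiter-Glo luminescence. Media-only wells were set as complete cell-killing and DMSO as no toxicity.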
IL-1B inflam inh = blocks inflammasome-driven IL-1 beta release; THP-1 LPS/ATP IL-1B secretion, AlphaLISA, 16 h; active compounds read low; activity change, % at 57.5 µM; 4.7% of 360,000 active; AID 743279; in the data active = activity change below about -50%; inconclusive = mostly about -30% to -49%
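Secreted IL-1B measured by AlphaLISA bead assay after 16 h compound exposure of THP-1 cells; compounds (final up to 57.5 uM) added 1 h before LPS (250 ng/mL) and ATP (1.25 mM) stimulation; lower signal means less secretion.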
Hits are given with their value; i = inactive; ? = inconclusive; nt = no result given; [ ] = remark or other dose. The list is not random: actives were taken first. Their share in the collection is about 19%. Unless noted, calls come from the whole dose curve; as a rule, active = well fitted curve in the direction sought with a large enough effect; inconclusive = small, poorly fitted or top-dose-only effect, or another doubt; inactive = no such curve, though single readings can be large; an effect the other way counts as inactive or inconclusive.

SMILES | TGFb SMAD3 inh | TDP1 cell CPT | DT40 TDP1 no CPT | TDP1 block | HepG2 tox | IL-1B inflam inh
O=[N+]([O-])c1cc(-c2ncccn2)c([N+](=O)[O-])s1 | 11µM | 2.3µM | 2.9µM | i | i | -86
O=C(NCc1ccc2c(c1)OCO2)c1ccc2c(c1)N(Cc1ccccc1F)C(=O)c1ccccc1S2=O (centres undefined) | i | i | 21µM | i | i | nt
CCC(C)n1ncn(-c2ccc(N3CCN(c4ccc(OC[C@H]5CO[C@](Cn6cncn6)(c6ccc(Cl)cc6Cl)O5)cc4)CC3)cc2)c1=O (some centres undefined) | nt | i | i | nt | nt | nt
COc1cccc(Nc2ncc3nc(-c4cc(F)cc(F)c4)c(=O)n(CCC#N)c3n2)c1 | nt | 11.6µM | 16.4µM | nt | nt | nt
Nc1cc(C(=O)O)ccc1Sc1ccccc1C(=O)O | i | i | ? | 45µM | i | i
COc1ccc(S(=O)(=O)NCc2ccccn2)c(C)c1C | i | i | ? | nt | i | i
CCOC(=O)/C=C/C(=O)N1CCN(C(=O)/C=C/C(=O)OCC)CC1 | i | ? | 21µM | nt | i | -100
CCOC(=O)C1CCN(C(=O)c2cccc(S(=O)(=O)N3CCCc4ccccc43)c2)CC1 | i | ? | 23µM | nt | i | i
CC1CCCN(C(=O)c2cccc(S(=O)(=O)N3CCCc4ccccc43)c2)C1 (centres undefined) | ? | 10µM | 10µM | nt | i | i
Cc1cccc(C(=O)NNC(=O)C2CCN(C(=O)OC(C)(C)C)CC2)c1 | i | i | i | i | i | i
CCOC(=O)OCC1OC(c2ccc(C(C)=O)cc2)C=CC1Oc1ccc(-c2ccccc2)cc1 (centres undefined) | nt | nt | nt | i[21 µM] | nt | nt
COc1cc2c(cc1OC)C(COc1cc(C)cc(C)c1)N(C(=O)COc1ccccc1)CC2 (centres undefined) | ? | ? | 23.1µM | i | i | nt
CCn1c(=O)c2sccc2n2c(CCC(=O)Nc3cc(C)cc(C)c3)nnc12 | i | i | i | i | i | nt
COC(=O)[C@@H]1C[C@@H](NC(=O)c2cnsn2)CN1Cc1ccc(Cl)cc1 | nt | i[9.04 µM] | i | nt | nt | nt
O=C1c2ccccc2-c2onc3c(N4CCN(CCO)CC4)cc(N4CCN(C(=O)c5ccco5)CC4)c1c23 | 13µM | ? | 15µM | i | 18µM | ?
Cc1cc(C(=O)Cn2nc(C(=O)O)c3ccccc3c2=O)c(C)n1CCc1ccc(Cl)cc1 | ? | 21µM | ? | i | i | i
CCCS(=O)(=O)N1CCCC(C(=O)NCCCOC)C1 (centres undefined) | i | i | i | i | i | nt
CCC(C)NCC(=O)Nc1cc(S(=O)(=O)N(CC)c2ccccc2)ccc1Cl (centres undefined) | i | 21µM | 23µM | i | i | -53
Fc1ccccc1C1c2[nH]c3ccccc3c2CCN1Cc1ccoc1 (centres undefined) | ? | ? | ? | i | i | i
CCOc1ccccc1C(=O)NCC(c1cccs1)S(=O)(=O)c1ccc(F)c(C)c1 (centres undefined) | i | i | i | i | i | nt
COc1cc(NC(=O)c2ccccc2)ccc1NC(=O)c1cc2ccccc2o1 | ? | ? | ? | i[12.3 µM] | i | i
Cc1cc(=O)oc(C)c1C(=O)N1CCN(C(c2ccccc2)c2ccccc2)CC1 | i | 20.6µM | 29.1µM | i | i | i
CC(c1ccccc1)N1CCn2c(nc3cc(NC(=O)c4cccs4)ccc32)C1 (centres undefined) | i | 25.9µM | ? | i | i | nt
CCN1CCC(N(Cc2ccc3c(c2)OCO3)C(=O)Nc2cc(Cl)ccc2C(=O)OC)CC1 | ? | 13µM | 7.3µM | i | i | nt
C=CCn1cc(/C=C/c2cc[n+](C)cc2)c2ccccc21 | i | 0.73µM | 0.58µM | nt | i | i
SMILES | TGFb SMAD3 inh | TDP1 cell CPT | DT40 TDP1 no CPT | TDP1 block | HepG2 tox | IL-1B inflam inh
CCOC(=O)c1c(NC(=O)CS(=O)(=O)c2ccc(C)cc2)sc2c1CCCCC2 | ? | ? | ? | i | i | nt
CCCN1CNc2c(c(=O)[nH]c(=S)n2CCc2c(OC)cccc2OC)C1 | nt | i | i | i | nt | nt
COc1ccc(C(=O)Nc2ccc(C)cn2)c(OC)c1 | i | 21µM | ? | i | i | i
CCCc1cc2c(=O)c(-c3ccc4c(c3)OCCO4)coc2cc1OS(C)(=O)=O | i | ? | ? | i | i | -54
Oc1ccc(-c2csc(-c3cccnc3)n2)cc1O | i | 18µM | 23µM | nt | i | -78
O=C(NCc1cccn1Cc1ccccc1)Nc1ccc(Br)cc1F | i | ? | ? | i | i | nt
CCOC(=O)N1CCC(NC(=O)c2ccc3c(c2)N(Cc2ccc(Cl)cc2)C(=O)c2ccccc2S3(=O)=O)CC1 | ? | ? | 23.1µM | i | i | nt
O=C(Nc1ccc2oc(-c3ccc4ccccc4c3)nc2c1)c1cccc(Cl)c1Cl | i | 8.2µM | 5.2µM | i[12.3 µM] | i | nt
CC(N)COC(=O)C(CCCCN)NC(=O)Cc1c(-c2ccc3ccccc3c2)[nH]c2c1ccc1ccccc12 (centres undefined) | nt | nt | nt | i | nt | nt
Cc1ccc(-n2nc3cc(C)c(N)cc3n2)cc1 | i | i | i | i | i | i
COCCN(C(=O)C(C)C)c1nnc(-c2cccc(C)c2)s1 | i | i | i | i | i | -53
CCN(CC)C(=O)[C@H]1C[C@H](CC(=O)NC/C=C(\C)CCC=C(C)C)C(=O)N2CCc3c([nH]c4ccc(Cl)cc34)[C@]12C | ? | ? | ? | i | i | i
O=C(c1ccco1)N1CCN(C2c3ccccc3-c3ccccc32)CC1 | ? | ? | ? | i | i | i
COc1ccc(C2=CSC3=NCCN23)cc1OC | i | i | ? | nt | i | i
CCc1cccc(NC(=O)c2ccc(Cn3c(=O)[nH]c4ccsc4c3=O)cc2)c1 | i | i | i | i | i | i
Clc1cccc(CN2CCCCCC2)c1 | i | i | i | nt | i | i
O=C(OCc1cc(=O)n2c(n1)sc1ccccc12)c1ccc2c(=O)n3c(nc2c1)CCC3 | i | i | i | 50µM | i | i
Cc1ccc(CSc2oc(-c3ccco3)nc2S(=O)(=O)c2ccc(Br)cc2)cc1 | i | ? | ? | i | i | nt
CC1CC(C)CN(c2ncnc3c2cnn3Cc2ccc(Cl)cc2)C1 (centres undefined) | ? | ? | ? | i | i | i
Cc1ccccc1-c1cc(C(=O)Nc2sc(C)c(C)c2C(N)=O)c2ccccc2n1 | ? | 16µM | 18µM | i | i | i
CCOC(=O)c1oc2ccccc2c1CN1CCN(c2ccccc2)CC1 | i | ? | 18µM | i | i | i

Compound activity deposited in PubChem BioAssay by National Center for Advancing Translational Sciences (NCATS).
